Assay [1] in a line: AP1 Signaling Pathway (AID 357).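 Note: ME-180 reporter cells stimulated with EGF at its EC50 level; % is set by controls: 0 for no effect and ±100 for the full control effect.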 Conditions: ME-180 AP-1-bla reporter, EGF-induced, beta-lactamase ratio, 5 h; at 7.69 µM (top of the series) unless noted. The method in brief:
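First, ME-180 AP-1-bla cells were cultured overnight at 37 °C in low-serum Opti-MEM. Next, titrated compounds with EC50 EGF were incubated 5 hours. Finally, CCF4 was added for 2.5 hours and the 460/530 nm ratio recorded.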

Assay [2] deals with Cytochrome P450 1A2 (Homo sapiens) (UniProt P05177). As to the kind of experiment: p450-cyp1a2 (AID 410; calls by dose curve; note: potency is the fitted concentration of half-maximal effect). The method in brief:
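20nM CYP1A2, 100uM Luciferin-ME (=Km), 100mM KPO4; cpd 10 min RT; +NADPH regen, 60 min RT; stop/detect 20 min; luminescence. Normalized to furafylline 57 uM = full inhibition.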

Assay [3] in a line: NFAT Signaling Pathway (AID 444).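 Note: carbachol stimulus at about its EC50 of 1 µM final; % is set by controls: 0 for no effect and ±100 for the full control effect.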 The settings on record: Jurkat NFAT-bla M1, carbachol, beta-lactamase ratio, 5 h; at 7.69 µM (top of the series) unless noted. Summed up:
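Read-out: CCF4 FRET ratio (460 nm/530 nm) after 1 h RT dye loading, used for %activity and AC50 from titration series. Cells: Jurkat NFAT-β-lactamase/M1 line, treated with compound plus 1 uM carbachol for 5 h, 37 °C.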

A short description of assay [4]: Stat Signaling Pathway (AID 446).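 Note: ME-180 cervical cancer cells given 40 pM IL-6 alongside compound; SIE-controlled beta-lactamase reporter measured as 460/530 nm FRET emission ratio; % is set by controls: 0 for no effect and ±100 for the full control effect.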 Conditions: ME-180 (cervical carcinoma) SIE beta-lactamase reporter, IL-6 stimulated, 5 h; at 7.69 µM (top of the series) unless noted. Summed up:
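FRET read-out (405 nm excitation, 460/530 nm emission) of a beta-lactamase reporter under a STAT-inducible element in ME-180 cervical carcinoma cells. Cells with compound receive 40 pM IL-6 for 5 h. Values are normalised to AC90 stimulation and AC90 JAK-inhibitor controls.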

Assay [5] concerns the target Glucocorticoid receptor (Homo sapiens) (UniProt P04150). As to the kind of experiment: GR-GFP Redistribution (AID 450;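 active = compounds whose dose series gives a full or clear partial fitted curve of increased nuclear translocation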; note: potency is the fitted concentration of half-maximal effect). The settings on record: U2OS GR-GFP nuclear translocation, laser cytometry, 2 h.
For assay [6], the target named is Mitogen-activated protein kinase 10 (Mus musculus) (UniProt Q61831). In words: JNK3 AlphaScreen Assay (AID 530).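 Note: kinase came from lysate of stimulated human HepG2 cells; signal reports phosphorylation of biotinylated GST-cJun 1-79 at Ser73 with 10 µM ATP; % is set by controls: 0 for no effect and ±100 for the full control effect.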 The method in brief: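 Kinase buffer: 20 mM Tris-HCl pH 7.6, 10 mM MgCl2, 1 mM DTT, 0.1 mM Na3VO4, 0.01% Tween-20; ATP 10 uM. Substrate biotin-GST-cJun(1-79), enzyme from activated HepG2 lysates. Detection by Ser73 phospho-antibody AlphaScreen.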
(In general: Bead proximity is the source of the signal in Alpha formats.)

Assay [7] deals with 3',5'-cyclic-AMP phosphodiesterase 4B (Homo sapiens) (UniProt Q07343). As to the kind of experiment: qHTS Assay for Inhibitors of PDE-IV (AID 607; active = well fitted activation curve with a large enough effect in the main read-out, with a control signal flat, not every such curve was filed as active; note: % of control where 0% means no effect). Summed up: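 Cell-based read-out of cAMP via a modified cyclic nucleotide-gated channel and membrane potential dye (535/590 nm) in HEK293 cells expressing PDE4 endogenously. Compounds tested up to 22.9 uM final; 100 uM RO 20-1724 reference.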
3',5'-cyclic-AMP phosphodiesterase 4B (Homo sapiens), sequence (Q07343 whole entry, looked up): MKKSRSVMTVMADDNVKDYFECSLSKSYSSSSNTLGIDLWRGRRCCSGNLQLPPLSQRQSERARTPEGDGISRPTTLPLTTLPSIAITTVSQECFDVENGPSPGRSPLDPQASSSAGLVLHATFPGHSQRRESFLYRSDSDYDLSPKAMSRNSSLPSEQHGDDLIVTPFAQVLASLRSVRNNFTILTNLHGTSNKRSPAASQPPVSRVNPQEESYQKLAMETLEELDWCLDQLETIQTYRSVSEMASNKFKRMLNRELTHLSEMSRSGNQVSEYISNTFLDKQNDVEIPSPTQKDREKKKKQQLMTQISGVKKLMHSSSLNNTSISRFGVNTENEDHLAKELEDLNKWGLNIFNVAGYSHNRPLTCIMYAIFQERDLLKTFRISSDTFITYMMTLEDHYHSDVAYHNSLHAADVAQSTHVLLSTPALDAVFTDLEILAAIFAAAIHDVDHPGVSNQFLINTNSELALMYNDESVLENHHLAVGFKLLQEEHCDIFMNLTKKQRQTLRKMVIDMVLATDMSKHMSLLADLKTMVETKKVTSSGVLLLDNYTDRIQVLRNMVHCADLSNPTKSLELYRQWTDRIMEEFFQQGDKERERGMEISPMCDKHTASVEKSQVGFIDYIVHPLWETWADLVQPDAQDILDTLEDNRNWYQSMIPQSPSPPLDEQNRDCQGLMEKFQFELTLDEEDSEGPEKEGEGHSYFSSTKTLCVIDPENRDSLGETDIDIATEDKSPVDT
For orientation: qHTS replaces the single test concentration by a dilution series.

Assay [8] addresses Glucocorticoid receptor (Homo sapiens) (UniProt P04150). In words: GR-EFC Redistribution (AID 451; calls by dose curve; note: potency is the fitted concentration of half-maximal effect). The settings on record: CHO-K1 GR-EFC translocation, beta-gal luminescence, 2 h. The method in brief: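 Translocation of GR-ED fusion to nuclear EA restores b-gal, read by luminescence after 1 h room-temperature detection. Engineered CHO-K1 biosensor cells, 1,000/well, exposed 2 h at 37 C to titrations up to 46 uM final.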

Assay [9] addresses Cytochrome P450 2C19 (Homo sapiens) (UniProt P33261). In words: qHTS Assay for Inhibitors and Substrates of Cytochrome P450 2C19 (AID 899; active = well fitted curve in the direction sought with a large enough effect; an effect the other way counts as inactive or inconclusive; note: potency is the fitted concentration of half-maximal effect; nearly all actives have a fitted effect of over 60% in size). The method in brief:
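Reactions contain 5nM enzyme, 10uM Luciferin-H EGE (KM) and 50mM KPO4; compound preincubates 10 min at 37C, NADPH regeneration starts turnover for 60 min. Luminescence after detection reagent gives activity.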

Assay [10] can be described thus: qHTS Assay for Identification of Small Molecule Agonists for Thrombopoietin (TPO) Signaling Pathway (AID 917; active = well fitted curve in the direction sought with a large enough effect; an effect the other way counts as inactive or inconclusive; note: % is set by controls: 0 for no effect and ±100 for the full control effect). The method in brief: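 Stimulation at the TPO EC50 (26 pM final) was used to detect activators. Ba/F3 mouse cells bearing human TPO receptor and a luciferase reporter under the Glycoprotein IIb promoter were exposed to compounds for 24 hrs at 37 C.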
The target of assay [11] is Muscarinic acetylcholine receptor M1 (Rattus norvegicus) (UniProt P08482). In words: qHTS Assay for Antagonists of Acetylcholine Muscarinic M1 Receptor: Measurement of IP-One Response (AID 944; active = well fitted curve in the direction sought with a large enough effect; an effect the other way counts as inactive or inconclusive; note: nearly all actives have a fitted effect of over 75% in size). The method in brief: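 Read-out: HTRF competition between d2-IP1 and Eu-cryptate anti-IP1 antibody, emission 620 and 665 nm. Stimulus was carbachol, EC80 (200 nM), for 30 min in M1-CHO cells (rat receptor), after 10 min compound pre-treatment.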
Muscarinic acetylcholine receptor M1 (Rattus norvegicus), sequence (P08482 whole entry, looked up): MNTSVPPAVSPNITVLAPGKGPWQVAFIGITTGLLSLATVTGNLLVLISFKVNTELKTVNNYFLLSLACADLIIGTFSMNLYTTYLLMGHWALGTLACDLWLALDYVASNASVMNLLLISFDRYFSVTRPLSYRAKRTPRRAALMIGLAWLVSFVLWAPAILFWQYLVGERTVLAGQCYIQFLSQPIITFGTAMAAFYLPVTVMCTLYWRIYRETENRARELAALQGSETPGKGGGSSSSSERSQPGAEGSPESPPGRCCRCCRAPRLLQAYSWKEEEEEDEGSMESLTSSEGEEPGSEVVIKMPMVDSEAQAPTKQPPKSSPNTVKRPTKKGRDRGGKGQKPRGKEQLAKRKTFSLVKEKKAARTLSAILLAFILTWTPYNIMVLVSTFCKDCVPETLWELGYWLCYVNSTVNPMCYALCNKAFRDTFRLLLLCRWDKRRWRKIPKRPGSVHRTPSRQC

The target of assay [12] is Pyruvate kinase (Leishmania mexicana) (UniProt Q27686). In words: qHTS Validation Assay for Inhibitors of Leishmania Mexicana Pyruvate Kinase (AID 945; active = well fitted curve in the direction sought with a large enough effect; an effect the other way counts as inactive or inconclusive;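 note: 0% = DMSO only neutral control wells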). The method in brief:
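Eight-point qHTS titrations; enzyme 0.2 nM LmPYK (E451W mutant); substrates 0.5 mM PEP, 0.1 mM ADP; 7 mM MgCl2; 1 h room temperature; PKLight luminescence normalized to neutral control.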

The target of assay [13] is Pyruvate kinase PKM (Homo sapiens) (UniProt P14618). In words: qHTS Assay for Activators of Human Muscle Pyruvate Kinase (AID 954; active = well fitted curve in the direction sought with a large enough effect, not every such curve was filed as active;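 note: 0% = uninhibited enzyme and -100% = no enzyme or full thiadiazolimine inhibition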). Summed up:
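ATP production by PKM2 detected via luciferase luminescence after 1 h room-temperature reaction (0.1 nM enzyme, PEP at Km 0.5 mM, ADP 0.1 mM, pH 7.2 imidazole buffer). Inhibition scaled to no-enzyme control; activation referenced to 0.3 nM enzyme wells.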

Assay [14] concerns the target Alpha-galactosidase (Coffea arabica) (UniProt Q42656). In words: Counterscreen for Glucocerebrosidase Inhibitors: qHTS Assay for Coffee Bean alpha-Galactosidase at pH 4.5 (AID 957; active = well fitted curve in the direction sought with a large enough effect; an effect the other way counts as inactive or inconclusive;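 note: plate controls were enzyme alone for no effect and no enzyme for full effect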). The method in brief:
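Fluorogenic read-out: 4-methylumbelliferone at Ex 365/Em 440 nm after NaOH/glycine stop (pH 10). Enzyme 2 nM, 4-MU-alpha-galactoside 80 uM, citrate buffer pH 4.5, 20 min RT; normalized to no-enzyme and enzyme controls.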

Assay [15] has as its target Alpha-galactosidase A (Homo sapiens) (UniProt P06280). As to the kind of experiment: Counterscreen for Glucocerebrosidase Inhibitors: qHTS Assay for Human alpha-Galactosidase at pH 4.5 (AID 992; active = well fitted curve in the direction sought with a large enough effect; an effect the other way counts as inactive or inconclusive; note: 0% is about no effect). The method in brief: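 Fluorogenic 1536-well qHTS at pH 4.5 (citrate, Tween-20): 2 nM enzyme, 80 uM 4-MU-alpha-galactoside, 20 min room temperature, NaOH/glycine stop. Titration 0.7 nM to 77 uM, data normalized to no-enzyme and full-activity controls, Hill-fitted AC50.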
A general note: Counterscreens check selectivity or assay interference.

Assay [16] concerns the target alpha-glucosidase (Oryza sativa, rice) (UniProt Q653V4). As to the kind of experiment: Counterscreen for Glucocerebrosidase Inhibitors: qHTS Assay for Rice alpha-Glucosidase at pH 5.0 (AID 997; active = well fitted curve in the direction sought with a large enough effect; an effect the other way counts as inactive or inconclusive;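 note: 0% = full activity with enzyme and -100% = basal without enzyme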). Summed up: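 Endpoint fluorogenic assay at pH 5.0: compounds (0.7 nM to 77 uM) titrated against 4 nM rice enzyme and 400 uM 4-MU-alpha-glucoside for 20 min at room temperature; NaOH/glycine stop, read ex 365/em 440 nm, Hill-fitted AC50.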

The target in assay [17] is Alpha-galactosidase (Coffea arabica) (UniProt Q42656). As to the kind of experiment: Counterscreen for Glucocerebrosidase Inhibitors: qHTS Assay for Coffee Bean alpha-Galactosidase at pH 5.9 (AID 998; active = well fitted curve in the direction sought with a large enough effect; an effect the other way counts as inactive or inconclusive;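 note: plate controls were uninhibited enzyme for no effect and no-enzyme basal signal for full effect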). The method in brief:
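Fluorogenic 4-MU substrate hydrolysis, 80 uM substrate and 2 nM coffee bean alpha-galactosidase, pH 5.9 citrate buffer, 20 min at room temperature, then NaOH/glycine stop. Titration 0.7 nM–77 uM, normalized to no-enzyme and enzyme controls, AC50 via Hill equation.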

Assay [18] deals with Cytochrome P450 3A4 (Homo sapiens) (UniProt P08684). As to the kind of experiment: qHTS Assay for Activators of Cytochrome P450 3A4 (AID 885; active = well fitted curve in the direction sought with a large enough effect; an effect the other way counts as inactive or inconclusive; note: nearly all actives have a fitted effect of over 65% in size). Summed up:
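Luminescent readout of luciferin formed from 25 uM Luciferin-PPXE (KM level) by 20 nM CYP3A4 in 200 mM KPO4, with 60 min NADPH-driven reaction at room temperature after 10 min compound exposure. Ketoconazole (57 uM) defined 100% inhibition.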

Assay [19] concerns the target Guanine nucleotide-binding protein G(i) subunit alpha-1 (Homo sapiens) (UniProt P63096). As to the kind of experiment: qHTS Assay for Inhibitors of RGS12 GoLoco Motif Activity (Green Fluorophore) (AID 879; active = well fitted curve in the direction sought with a large enough effect; an effect the other way counts as inactive or inconclusive;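 note: 0% = labeled peptide with Gαi1 and full inhibition = labeled peptide alone without protein; negative values mean loss of peptide binding seen as reduced polarization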). The method in brief:
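A drop in FITC polarization marked displacement of the FITC-tagged RGS12 GoLoco peptide (10 nM) from Gαi1 (50 nM). Compounds were incubated 10 min at room temperature in Tris pH 7.5 buffer containing 150 mM NaCl, 0.1 mM GDP and 0.05% NP40; unlabeled peptide titration served as control.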

A number with no mark means an inactive call. Records with an inconclusive call do not appear. Calls of active or inactive are those of the source. Unless noted, calls come from the whole dose curve; as a rule, active = well fitted curve in either direction with a large enough effect (not every such curve was filed as active); inconclusive = small, poorly fitted or top-dose-only effect, or another doubt; inactive = flat fitted curve, though single readings scatter.

Glucocorticoid receptor (Homo sapiens), sequence (P04150 whole entry, looked up, the tested form may be a part): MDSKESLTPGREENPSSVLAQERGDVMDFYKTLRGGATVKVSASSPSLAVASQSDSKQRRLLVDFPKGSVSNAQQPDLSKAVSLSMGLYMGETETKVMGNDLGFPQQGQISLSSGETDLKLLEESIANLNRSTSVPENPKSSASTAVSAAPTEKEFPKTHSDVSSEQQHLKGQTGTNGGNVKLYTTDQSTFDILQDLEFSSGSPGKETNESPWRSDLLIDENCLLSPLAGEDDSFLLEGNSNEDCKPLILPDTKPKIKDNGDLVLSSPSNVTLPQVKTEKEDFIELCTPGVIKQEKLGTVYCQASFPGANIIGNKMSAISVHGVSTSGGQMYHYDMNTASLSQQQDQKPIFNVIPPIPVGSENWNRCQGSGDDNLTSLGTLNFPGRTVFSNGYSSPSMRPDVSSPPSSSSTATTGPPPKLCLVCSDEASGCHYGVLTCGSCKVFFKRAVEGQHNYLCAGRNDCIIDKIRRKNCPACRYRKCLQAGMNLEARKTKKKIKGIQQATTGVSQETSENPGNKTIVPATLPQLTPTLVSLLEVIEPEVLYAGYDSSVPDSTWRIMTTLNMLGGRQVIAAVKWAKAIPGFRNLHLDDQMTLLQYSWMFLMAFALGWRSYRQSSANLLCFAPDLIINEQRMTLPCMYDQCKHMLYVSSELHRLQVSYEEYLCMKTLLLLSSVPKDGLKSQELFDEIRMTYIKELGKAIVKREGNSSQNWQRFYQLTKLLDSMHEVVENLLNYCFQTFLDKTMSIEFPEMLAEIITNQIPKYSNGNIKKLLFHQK
Alpha-galactosidase (Coffea arabica), sequence (Q42656 whole entry, looked up): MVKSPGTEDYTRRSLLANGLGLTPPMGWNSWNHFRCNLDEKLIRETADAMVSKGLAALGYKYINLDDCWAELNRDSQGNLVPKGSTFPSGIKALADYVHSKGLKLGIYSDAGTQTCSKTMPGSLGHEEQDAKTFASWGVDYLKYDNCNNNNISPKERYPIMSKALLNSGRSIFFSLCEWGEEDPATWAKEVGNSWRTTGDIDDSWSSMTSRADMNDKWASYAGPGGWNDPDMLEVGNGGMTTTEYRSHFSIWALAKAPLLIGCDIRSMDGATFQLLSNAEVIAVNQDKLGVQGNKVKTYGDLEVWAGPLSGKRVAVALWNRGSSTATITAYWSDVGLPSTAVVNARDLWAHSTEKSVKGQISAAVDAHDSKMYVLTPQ
Cytochrome P450 1A2 (Homo sapiens), sequence (P05177 whole entry, looked up): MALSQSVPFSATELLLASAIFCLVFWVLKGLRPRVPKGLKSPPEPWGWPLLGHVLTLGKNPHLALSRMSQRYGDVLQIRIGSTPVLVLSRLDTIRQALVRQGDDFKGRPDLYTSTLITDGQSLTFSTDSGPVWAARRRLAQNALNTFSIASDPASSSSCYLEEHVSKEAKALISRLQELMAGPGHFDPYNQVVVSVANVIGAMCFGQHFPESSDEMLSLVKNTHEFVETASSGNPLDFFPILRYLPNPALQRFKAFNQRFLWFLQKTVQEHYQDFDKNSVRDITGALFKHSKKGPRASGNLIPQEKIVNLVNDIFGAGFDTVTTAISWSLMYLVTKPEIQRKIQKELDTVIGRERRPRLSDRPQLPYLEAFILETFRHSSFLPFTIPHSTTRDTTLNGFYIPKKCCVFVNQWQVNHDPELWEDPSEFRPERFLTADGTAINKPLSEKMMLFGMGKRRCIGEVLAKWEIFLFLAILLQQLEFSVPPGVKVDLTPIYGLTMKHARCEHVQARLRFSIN
Pyruvate kinase (Leishmania mexicana), sequence (Q27686 2-499 E452W): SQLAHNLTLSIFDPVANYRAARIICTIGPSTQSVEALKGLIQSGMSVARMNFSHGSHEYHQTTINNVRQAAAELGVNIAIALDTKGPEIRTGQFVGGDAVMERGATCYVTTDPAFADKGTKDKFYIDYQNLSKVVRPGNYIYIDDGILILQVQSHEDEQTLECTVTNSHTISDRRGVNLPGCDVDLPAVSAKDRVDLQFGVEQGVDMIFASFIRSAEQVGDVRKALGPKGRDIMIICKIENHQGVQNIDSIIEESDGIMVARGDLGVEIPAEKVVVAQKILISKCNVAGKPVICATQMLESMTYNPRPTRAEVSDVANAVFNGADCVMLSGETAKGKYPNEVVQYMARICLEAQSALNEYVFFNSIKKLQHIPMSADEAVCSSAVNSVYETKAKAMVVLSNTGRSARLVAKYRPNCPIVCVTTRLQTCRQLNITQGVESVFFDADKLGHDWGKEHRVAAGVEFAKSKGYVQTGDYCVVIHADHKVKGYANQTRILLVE
Alpha-galactosidase A (Homo sapiens), sequence (P06280 whole entry, looked up): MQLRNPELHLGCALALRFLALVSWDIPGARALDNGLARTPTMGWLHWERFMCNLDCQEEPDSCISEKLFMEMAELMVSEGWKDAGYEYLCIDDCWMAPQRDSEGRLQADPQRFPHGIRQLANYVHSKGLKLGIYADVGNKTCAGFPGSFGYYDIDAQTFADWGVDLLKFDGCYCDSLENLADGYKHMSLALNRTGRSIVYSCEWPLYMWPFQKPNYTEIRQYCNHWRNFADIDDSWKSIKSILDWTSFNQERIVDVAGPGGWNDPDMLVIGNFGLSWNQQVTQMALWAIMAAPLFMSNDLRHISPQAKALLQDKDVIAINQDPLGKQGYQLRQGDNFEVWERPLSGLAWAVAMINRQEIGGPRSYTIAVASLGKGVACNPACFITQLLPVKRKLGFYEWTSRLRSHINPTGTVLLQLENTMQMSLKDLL
Pyruvate kinase PKM (Homo sapiens), sequence (P14618 whole entry, looked up): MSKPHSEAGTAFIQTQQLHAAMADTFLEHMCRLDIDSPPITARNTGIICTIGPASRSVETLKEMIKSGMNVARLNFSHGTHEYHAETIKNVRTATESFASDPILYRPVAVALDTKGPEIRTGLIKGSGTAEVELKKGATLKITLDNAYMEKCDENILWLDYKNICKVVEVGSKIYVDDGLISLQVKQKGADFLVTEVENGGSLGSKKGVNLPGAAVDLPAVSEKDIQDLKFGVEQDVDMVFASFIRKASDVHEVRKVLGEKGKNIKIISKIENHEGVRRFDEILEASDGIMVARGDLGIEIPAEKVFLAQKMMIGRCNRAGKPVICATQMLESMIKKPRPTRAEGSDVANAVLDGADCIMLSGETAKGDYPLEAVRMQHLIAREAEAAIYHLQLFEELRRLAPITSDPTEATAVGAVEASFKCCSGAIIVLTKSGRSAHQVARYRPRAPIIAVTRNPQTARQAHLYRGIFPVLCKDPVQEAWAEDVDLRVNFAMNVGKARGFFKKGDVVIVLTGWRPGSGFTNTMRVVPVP
Cytochrome P450 2C19 (Homo sapiens), sequence (P33261 whole entry, looked up): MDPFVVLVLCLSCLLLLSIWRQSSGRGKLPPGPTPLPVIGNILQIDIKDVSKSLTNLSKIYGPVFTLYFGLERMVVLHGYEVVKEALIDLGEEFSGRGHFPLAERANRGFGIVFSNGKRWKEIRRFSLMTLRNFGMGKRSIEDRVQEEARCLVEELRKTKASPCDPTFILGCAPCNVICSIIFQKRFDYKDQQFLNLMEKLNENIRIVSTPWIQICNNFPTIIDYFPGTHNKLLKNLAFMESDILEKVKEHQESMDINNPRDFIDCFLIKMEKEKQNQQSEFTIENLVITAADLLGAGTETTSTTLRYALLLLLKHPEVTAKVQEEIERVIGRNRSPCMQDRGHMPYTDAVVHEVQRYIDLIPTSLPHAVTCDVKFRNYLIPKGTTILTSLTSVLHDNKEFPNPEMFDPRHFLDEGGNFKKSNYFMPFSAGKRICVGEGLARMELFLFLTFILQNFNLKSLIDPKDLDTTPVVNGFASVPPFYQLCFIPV

On to `CS(=N)(=O)CC[C@H](N)P(=O)(O)O` (some centres not stated), for which the figures for the activity change, negative = inhibition in assay [1], in [3] and in assay [6] were -0.909%, -0.082% and -2.65% [at 11.4 µM], respectively. Also, the Potency entry in assay [2] is “inactive”. In addition, in [4], the activity, negative = inhibition was 2.22%. In assay [5], the Potency was above 46 µM. Also, the molecule was called inactive in assay [7].
Consider `ClC(Cl)c1ccccc1`, for which the Potency result in [6] was “inactive”.
`O=C(O)c1cccc([As]=[As]c2cccc(C(=O)O)c2)c1` (configuration not stated): the activity change, negative = inhibition in assay [1] is -0.316%; in assay [3] it was -6.47%; in assay [6], -0.547% [at 11.4 µM]. In addition, in assay [4], the activity, negative = inhibition was 2.08%. The Potency in assay [5] was above 46 µM; in assay [8], above 9.22 µM. Further, the result in assay [7] was inactive.
For `CCOC(=O)[C@@H]1[C@@H]2c3ccccc3-c3ccccc3[C@H]2C[C@H]1O`, the activity change, negative = inhibition was -11.4% in assay [1], 2.27% in assay [3] and -2.11% [at 11.4 µM] in assay [6]. Besides, the Potency in [2] was 0.631 µM (active); in assay [5], above 46 µM; in [8], above 9.22 µM; in assay [9], 2 µM (active). The outcome in [7] was inactive.
In the case of `C=CCOCC1CO1` (configuration not stated), the Potency result in assay [6] is “inactive”.
Consider `CN1C[C@@H](CS(=O)(=O)N(C)C)C[C@H]2c3cccc4c3c(cn4C)C[C@@H]21`, for which the results for the activity change, negative = inhibition in [1] and in [3] were 2.96% [at 38 µM] and 4.13% [at 38 µM], respectively. In addition, the Potency is 25.1 µM (active) in assay [2] and above 46 µM in assay [8]. Further, in assay [4], the activity, negative = inhibition was -10.8% [at 38 µM]. Moreover, the Potency entry in assay [6] and in assay [11] was “inactive” throughout. The outcome in assay [7], in assay [10], in [12], in assay [13], in assay [14] and in [15] was inactive. Further, the molecule was classed as inactive in [16] and in assay [17].
On to `Cc1c([C@@H](C)[C@H]2NC[C@H](C)C[C@@H]2O)ccc2c1C[C@@H]1[C@H]2CC=C2C[C@@H](O)CC[C@@]21C`, for which the figures for the activity change, negative = inhibition in assay [1], in assay [2] and in [3] were -4.38%, 1.3% [at 2.29 µM] and -6.08%, respectively. Moreover, the activity, negative = inhibition in [4] was -1.08%. For the same molecule, the Potency in [5] is above 46 µM. In addition, the result in assay [7] was inactive. Also, the activity change, positive = activation in [18] is -38% [at 11.4 µM].
In the case of `COc1cc([C@@H](O)CN)ccc1O`, the activity change, negative = inhibition in assay [1] is -3.13% [at 38 µM]; in assay [3] it was 6.77% [at 38 µM]. In addition, the Potency entry in assay [2], in assay [6] and in [11] was “inactive” each time. Moreover, the activity, negative = inhibition in assay [4] is 3.87% [at 38 µM]. The Potency in assay [5] is above 46 µM. Also, the outcome in assay [7], in assay [19], in assay [10], in [12], in [13] and in assay [14] was inactive. Moreover, the molecule was called inactive in assay [15], in assay [16] and in [17].
Take `COc1cc2ccccc2c2cc([N+](=O)[O-])oc12`: the activity change, negative = inhibition was 3.54% in assay [1] and 16.5% [at 11.4 µM] in assay [6]. Moreover, the Potency in assay [2] is 0.126 µM (active); in assay [8], above 9.22 µM. The activity, negative = inhibition in [4] is 16.1%. For the same molecule, in assay [7], the molecule was classed as inactive.
With `CO[C@@H]([CH2][Hg])CN1C(=O)c2ccccc2S1(=O)=O.Cn1c(=O)c2nc[nH]c2n(C)c1=O`, the activity change, negative = inhibition in assay [1] is 12.7%; in assay [2] it was -22% [at 2.29 µM]; in [3], -3.51%; in [6], -0.0716% [at 11.4 µM]. Further, in [4], the activity, negative = inhibition was 6.13%. The molecule was classed as inactive in [7].
As for `Cc1nc2ccccc2cc1C[N+]12CN3CN(CN(C3)C1)C2`, the activity change, negative = inhibition is -8.29% in assay [1], 6.19% in assay [3] and 0.875% [at 11.4 µM] in [6]. Further, the Potency in [2] is 0.631 µM (active). In addition, in assay [4], the activity, negative = inhibition was 6.99%. Further, the outcome in [7] was inactive.
`O=C(Oc1ccc(S(=O)(=O)F)cc1F)c1ccccc1Cl`: the activity change, negative = inhibition was -4.95% in assay [1], 5.76% in [3] and 2.49% [at 11.4 µM] in [6]. Further, in [4], the activity, negative = inhibition is -0.302%. Besides, the results for the Potency in assay [5] and in assay [8] were above 46 µM and above 9.22 µM, respectively. In addition, the outcome in assay [7] was inactive.
